# The entries come from a sample that favours hits as a whole.
# GluA2 TARP mod = modulators of AMPA receptor GluA2-stargazin complexes; HEK293 GluA2+stargazin, membrane potential dye (FDSS), glutamate EC50; hits were called plate by plate, in both directions; calls only at 30 µM; 40,000 compounds, 3.5% hits;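 active means any of four per-well response measures lying three or more SD from its plate-wide compound average, in either direction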
# GIRK2 act = Activators of human GIRK2-containing channels; HEK293 GIRK2/NPY4 cells, thallium flux fluorescence; activation (% efficacy), % for hits at 37.5 µM; 34,000 tested, under 10 active;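 active means primary screen hit, no activity in plain HEK293 cells, and in GIRK2-only cells above 5% efficacy rising with concentration; inactive means the rest, including fluorescent compounds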;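 further: efficacy is normalized control-subtracted fluorescence 15 s after thallium addition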
# Target sequence (P48051 whole entry, looked up): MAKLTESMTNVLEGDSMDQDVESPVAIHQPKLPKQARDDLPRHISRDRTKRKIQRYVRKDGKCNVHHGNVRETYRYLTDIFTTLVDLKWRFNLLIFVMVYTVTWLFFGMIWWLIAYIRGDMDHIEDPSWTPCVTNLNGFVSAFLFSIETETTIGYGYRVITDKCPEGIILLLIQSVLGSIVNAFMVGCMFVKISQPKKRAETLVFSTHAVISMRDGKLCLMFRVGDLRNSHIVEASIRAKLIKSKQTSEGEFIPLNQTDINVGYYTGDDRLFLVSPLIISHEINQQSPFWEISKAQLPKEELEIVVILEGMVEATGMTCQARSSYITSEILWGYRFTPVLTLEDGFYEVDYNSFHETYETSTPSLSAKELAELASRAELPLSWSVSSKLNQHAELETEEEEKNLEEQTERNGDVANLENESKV
# Numbers without * were called inactive; i = inactive; . = no result shown; + = active, no number.
SMILES,GluA2 TARP mod,GIRK2 act
COc1cccc(-c2cc(CC(=O)N3CCN(C(C)=O)CC3)no2)c1,i,i
O=C(/C=C/c1ccccc1)NCC1CCN(Cc2ccsc2)CC1,+,i
Cc1ccc(S(=O)(=O)c2c(C)nn(C(C)(C)C)c2OC(=O)c2cccc(C)c2)cc1,i,.
Cc1cc(C)c(S(=O)(=O)N(C)c2ccc(Cl)cc2)cc1N(C)S(=O)(=O)c1ccccc1,+,.
COc1cccc(CNC(=O)CSc2ccc(NC(=O)c3cccs3)nn2)c1,i,i
COc1ccc(CNC(=O)C(=O)NCC2CCN(Cc3ccco3)CC2)cc1,+,i
CCSc1ccccc1C(=O)NCCn1cnc(-c2ccccc2)cc1=O,+,i
CCOC(=O)c1ccc2nc(C)cc(Nc3cccc([N+](=O)[O-])c3)c2c1,+,.
CN(C)c1ccc(N2CCN(C(=O)c3ccc(S(N)(=O)=O)cc3)CC2)nn1,+,i
COc1ccc(C(CNC(=O)C(=O)Nc2ccc3c(c2)OCCO3)N2CCOCC2)cc1 (stereo not drawn),.,i
CCOC(=O)c1ccccc1NC(=O)CSc1c(C)cnc2c1c(=O)n(C)c(=O)n2C,i,i
O=C(c1ccccc1C(F)(F)F)N1CCC(Cn2cccn2)CC1,+,i
COc1ccc(S(=O)(=O)CC(=O)N2CCN(c3nc4c(C)ccc(Cl)c4s3)CC2)cc1,i,.
COc1ccc(OC)c2sc(N(CCN3CCOCC3)C(=O)/C=C/c3cccc([N+](=O)[O-])c3)nc12,i,.
COc1ccc(-c2ccc(C)c(NC(=O)c3cccc(OC)c3OC)c2)nn1,i,i
O=C(NCC1CCN(C(=O)c2cc3ccccc3o2)CC1)c1cc(Cl)ccc1Cl,i,i
CCC(=O)Nc1ccc(N2CCCCC2=O)c(OC)c1,+,.
COc1cc(NS(=O)(=O)c2ccc3c(c2)CCCC3)ccc1N1CCCCC1=O,+,i
O=S(=O)(CCc1ccccc1)NCC1CCN(Cc2ccccc2)CC1,i,i
COc1ccccc1-c1coc2cc(OCc3ccc(F)cc3)ccc2c1=O,i,.
COC(=O)c1ccccc1NC(=O)Cn1cc(-c2ccccc2)c(N2CCOCC2)n1,+,i
COc1ccc(C2(CNC(=O)c3ccc(Cl)c(Cl)c3)CCOCC2)cc1,+,.
COCCN1CCC(CNC(=O)C2CCN(S(C)(=O)=O)CC2)CC1,.,i
CC(C)(C)c1cc(NCCCn2ccnc2)n2ncc(-c3ccccc3)c2n1,i,i
O=S(=O)(c1cccc(Cl)c1)N1CCN(Cc2ccc3c(c2)OCO3)CC1,i,i
SMILES,GluA2 TARP mod,GIRK2 act
O=C(NCc1cccs1)NCC(O)(c1cccs1)C1CC1 (stereo not drawn),i,i
O=C(NCC(O)c1ccc(C(F)(F)F)cc1)Nc1cccs1 (stereo not drawn),+,.
COCCn1c(=S)[nH]c2cc(C(=O)N3CCc4ccccc4C3)ccc2c1=O,+,i
CC(C)N(CC#CCNS(=O)(=O)c1ccc(OC(F)(F)F)cc1)C(C)C,+,.
CC(=O)c1ccc(C(=O)Nc2sc3c(c2-c2nc4ccccc4s2)CCN(C(C)C)C3)cc1,i,.
COCCN1CCC(CNC(=O)C(=O)Nc2c(C)cccc2C)CC1,i,i
O=S(=O)(c1ccc(Cl)cc1)N1CCCN(S(=O)(=O)c2ccc(Cl)cc2)CC1,i,.
CN1CCN(n2c3c(c(SCc4ccc(Cl)cc4)nc2=O)CCC3)CC1,i,i
CC(C)C(=O)Nc1ccc(SCC(=O)Nc2ccc(Cl)c(Cl)c2)nn1,i,i
COC(=O)NCC(O)Cc1ccccc1 (stereo not drawn),i,i
O=C(Nc1ccc2c(c1)OCCO2)C(=O)NC(c1ccccc1)c1ccccc1,i,i
O=C(Nc1nc2ncccc2cc1-c1ccccc1)C1CCCC1,i,i
Cc1ccc(S(=O)(=O)CCCC(=O)Nc2ccccc2Oc2ccccc2)cc1,+,i
Cc1cc(-c2nnc(NC(=O)c3ccc(Cl)s3)o2)nn1C,i,i
Cc1cc(NC(=O)Oc2ccccc2)ccc1N1CCCC1=O,i,i
Cc1cc(C)c2c(=O)[nH]c(SCC(N)=O)nc2n1,+,.
COc1ccc(-c2cn(CC(=O)Nc3cc(C)cc(C)c3)nc2N2CCOCC2)cc1,.,i
COC(=O)N1CCC(CNS(=O)(=O)c2ccc(F)c(C)c2)CC1,i,i
COc1ccc(CCNc2cc(C)nc3c(-c4ccccc4OC)c(C)nn23)cc1OC,i,i
Cc1cc(N2CCN(C(=O)COc3ncccn3)CC2)nc(N2CCCCC2)n1,.,i
COc1cc(C)c(Cl)cc1S(=O)(=O)N1CCN(C)CC1,i,.

# Bioassay records (PubChem BioAssay)
